Measles CPE – protection of cells from measles virus | protection (pct of control), % at 4 µM | 140,000 compounds, 1.5% hits | Measles virus-infected cells, CPE protection, absorbance; in the data active means protection mostly above about 24%, no sharp cut-off; inactive means mostly below about 26%
PostGolgi ctrl – yeast control strain growth, post-Golgi counter-screen | inhibition, % at 10 µM | AID 738 | 98,000 compounds, 5% hits | efflux-deficient yeast background strain, growth absorbance A615, 16 h
MT1-MMP txn act – activates MT1-MMP transcription; HT1080 MT1-MMP promoter luciferase reporter, luminescence, overnight; active compounds read high; 86,000 compounds, 0.16% hits; AID 750; activation factor at 10 µM;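 active means activation factor of at least 2 for MT1-MMP transcription at 10 µM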
PostGolgi yeast – growth inhibition of a yeast mutant, post-Golgi transport screen. post-Golgi transport phenotypic cell assay. inhibition, % at 10 µM. 98,000 compounds, 0.9% hits;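 further: yeast cells grown in 1536-well plates; yeast grown about 18 h at 30C before absorbance read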
Numbers stand for hits; 0 = inactive; - = no result given. The list is not random: actives were taken first. Their share in the collection is about 5.3%. Unless noted, no stated cut-off is given here; in the data, active means inhibition above about 30%; inactive means the rest.

SMILES	Measles CPE	PostGolgi ctrl	MT1-MMP txn act	PostGolgi yeast
COc1ccc(-c2nc(C#N)c(NCc3ccc(C)cc3)o2)cc1OC	0	0	0	0
Cc1ccccc1NS(=O)(=O)c1cc(C(=O)N2CCCC2)ccc1C	0	0	0	0
COC(=O)c1ccc(C(=O)OC)c(NC(=S)N2CCCC(C)C2)c1 (configuration not stated)	0	-	-	-
O=C(Nc1ccccc1Cl)c1cccc(NS(=O)(=O)c2ccccc2)c1	0	0	-	0
Cc1nc(CS(=O)c2ccc(Cl)cc2)cc(NCc2ccc(Cl)cc2Cl)n1 (configuration not stated)	0	35	0	0
COc1cc(/C=N/NC(=O)CNC(=O)c2ccc3c(c2)OCCO3)ccc1O	0	0	-	0
COc1ccc(-n2c(SCC(=O)Nc3ccccc3)nc3c(c2=O)SCC3)cc1	0	40	0	0
Clc1ccc(Cn2c(-c3cccnc3Cl)nc3ccccc32)c(Cl)c1	0	38	-	0
Cc1cccc(N2CCN(C(=O)c3cn(C)c(=O)c4c3c3ccccc3n4C)CC2)c1C	0	60	0	0
NC(=O)Nc1ccc(F)cc1	70.5	0	0	0
COC(=O)C1=C(C)N2C(=O)CSC2=NC1c1ccc2c(c1)OCO2 (configuration not stated)	-	-	0	-
COc1cc(C)nc(NC(=O)COc2ccc(Cl)cc2C)n1	0	0	0	0
CN(CC(=O)Nc1ccc(Cl)cc1)CC(=O)Nc1cc(Cl)ccc1C#N	0	39.4	0	0
O=S1(=O)C=C(Sc2nc3ccccc3s2)c2ccccc21	0	31	0	89
CCOC(=O)CCCCC(=O)NC(CO)C(=O)NC (configuration not stated)	0	0	0	0
COc1ccc(C(=O)Nc2ccc(Cl)cc2C(=O)N2CCCC(C)C2)cc1OC (configuration not stated)	0	-	-	-
CCc1ccc2c(Cl)c(C(=O)N/N=C/c3c[nH]c4ccccc34)sc2c1	0	42	-	0
Cc1nc(CNS(=O)(=O)c2ccc3ccccc3c2)cs1	0	0	0	0
N#CC(C(=O)NC1CCCCC1)=C1CCCCCC1	34	-	-	-
O=C(NCc1ccccc1)c1ccc(-c2ccc(F)cc2)o1	0	31	0	0
Cc1ccnc(NC(=O)c2c(-c3ccccc3Cl)noc2C)c1	24	-	-	-
Cn1nc([N+](=O)[O-])nc1N1CCOCC1	0	-	-	-
O=C(Nc1ccccc1)Nc1cc(Cl)cc(Cl)c1	63	56	0	0
CCS(=O)(=O)NCC(c1ccco1)N1CCN(c2ccc(F)cc2)CC1 (configuration not stated)	0	-	-	-
COc1ccc(CNc2oc(-c3cccc4ccccc34)nc2C#N)cc1	68	0	0	0
SMILES	Measles CPE	PostGolgi ctrl	MT1-MMP txn act	PostGolgi yeast
NC(=S)NNC(=O)c1ccccc1	0	0	-	0
N#CC1=C(c2ccccc2)/C(=C/c2ccccc2)OC1=O	0	51	-	0
CCC1CCCCN1S(=O)(=O)c1ccc2c(c1)CCN2C(=O)C1CCC1 (configuration not stated)	0	68	0	0
O=C(c1cc2ccccc2oc1=O)N(Cc1cccs1)Cc1cccs1	0	-	0	-
COc1ccc(NC2c3ccccc3C(=O)N2c2cccnc2)cc1Cl (configuration not stated)	0	0	-	0
COc1ccc(C(=O)/C=C/Nc2ccc(S(=O)(=O)Nc3onc(C)c3C)cc2)cc1	42.6	-	-	-
C=CCN1C(=O)/C(=C2/Sc3ccccc3N2C)SC1=Nc1ccccc1C	51	0	-	0
COC(=O)[C@@H]1CCCN1C(=O)[C@H]1C[C@@H]1[C@H](NC(=O)OCc1ccccc1)c1ccccc1	-	-	0	-
Cc1ccc2c(CC(=O)NC3CCCc4ccccc43)coc2c1 (configuration not stated)	0	-	-	-
COc1nc(-c2ccncc2)nc2ccccc12	0	0	0	0
Cc1cc(NC(=O)COC(=O)c2oc3c(Cl)cccc3c2C)no1	0	-	-	-
CCn1c(SCC#N)nc2c(c1=O)C1(CCCC1)Cc1ccccc1-2	0	52	0	0
Cn1c(/C(C#N)=C(\O)COc2ccc3ccccc3c2)nc2ccccc21	0	0	0	0
COc1cccc(C(=O)Nc2ccc(F)c(F)c2F)c1	0	0	0	0
COc1ccc(/C=N/NC(=O)C2CCN(c3ncc(C(F)(F)F)cc3Cl)CC2)cc1	0	0	-	0
COc1cccc(N2C(=O)N(c3ccccc3Cl)C3CS(=O)(=O)CC32)c1 (configuration not stated)	0	0	0	0
CC(=O)Nc1cccc(-c2csc(Nc3cc(C)ccn3)n2)c1	0	31	-	0
COc1cccc(N2CCN(c3c(C#N)c(C(F)(F)F)nn3C)CC2)c1	0	50.7	-	0
NC(=O)C1(N2CCCCC2)CCN(C(=O)CSc2nc3ccccc3[nH]2)CC1	41	-	0	-
CCCC(=O)Nc1cc(C(=O)O)ccc1S(=O)(=O)c1ccc(Cl)cc1	0	-	-	-
CCCC(=O)Nc1sc(C)c(-c2ccc(C(C)CC)cc2)c1C#N (configuration not stated)	0	0	-	0
c1ccc(-c2nn3c(-c4ccncc4)nnc3s2)nc1	-	-	0	-
COc1cccc(OC)c1C(=O)NN1CCCCC1	35	0	-	0
Cc1cc(C)cc(OC(=O)CS(=O)c2ccc(C(F)(F)F)cc2[N+](=O)[O-])c1 (configuration not stated)	0	35.2	0	0
O=C(NNc1ccc([N+](=O)[O-])cc1)C1CC1c1ccccc1 (configuration not stated)	22.8	-	-	-
SMILES	Measles CPE	PostGolgi ctrl	MT1-MMP txn act	PostGolgi yeast
O=S(=O)(NCC(c1cccnc1)N1CCN(c2ccc(F)cc2)CC1)c1ccc(F)cc1 (configuration not stated)	0	73	0	90
CCCCn1c(SCC(=O)Nc2ccc(OC)cc2)nc2ccc(N3CCOCC3)cc2c1=O	53	0	0	0
CN(C)c1nc(SCCOC(=O)COc2ccc(Cl)cc2Cl)nc(N(C)C)n1	105.1	0	0	0
N#CC1(Cc2ccc(Cl)cc2)c2ccccc2C=CN1C(=O)c1ccccc1 (configuration not stated)	0	0	-	0
Cc1ccc(C)c2[nH]c(=O)c(C(c3nnnn3C(C)(C)C)N3CC=C(c4ccc(F)cc4)CC3)cc12 (configuration not stated)	0	-	-	-
CC(Oc1ccccc1)C(=O)Nc1cccc(-c2nc3ccccc3[nH]2)c1 (configuration not stated)	0	0	-	0
C=CCc1cc(C)ccc1OCC(O)CN1CCN(c2ccccc2)CC1 (configuration not stated)	-	0	0	0
CCCn1c(N2CCC(Cc3ccccc3)CC2)nc2c1c(=O)[nH]c(=O)n2C	0	52	0	0
O=C1C2C3C=CC(C3)C2C(=O)N1c1ccncc1 (configuration not stated)	0	0	0	0
COc1cccc(CNCCc2c[nH]c3ccccc23)c1OCc1ccc(F)cc1	0	81	-	93
Cc1ccc(N2C(=S)N=C(Nc3ccccc3C)C23CCOC(C)(C)C3)cc1 (configuration not stated)	0	0	0	0
O=C(C1CCCCC1)N1CCC(c2nc3ccccc3[nH]2)CC1	0	0	0	0

Bioassay records: PubChem, several laboratories
